# Test results published in ChEMBL document CHEMBL4513216, “Probing the Open Global Health Chemical Diversity Library for Multistage-Active Starting Points for Next-Generation Antimalarials” (ACS Infect Dis, 2020).
# Among all 69,000 compounds or so, about 8,600 (12%) showed an effect of 50% or more. Many of the other results were omitted from the sample, so strong results are more common in it than they were.
# Test system: Plasmodium berghei
# Assay: Screen against P. berghei liver stage (PbLuc), transformed with Luciferase, at 10uM
# Assay type: functional, HepG2
# Details: tested at 10 uM
row,SMILES,INHIBITION [%]
1,Cn1ccnc1CN1CCc2onc(COCC3CC3)c2C1,19.6
2,N#Cc1ccc(CNCCn2cccn2)c(F)c1,20.74
3,Cc1cccc(N2CCC3(CCN(C(=O)c4cccnc4)CC3)C2)n1,19.5
4,COc1cc(C(=O)N(CCC#N)Cc2ccccn2)ccc1C,29.4
5,CC1CN(CCOc2ccccc2C#N)CCN1Cc1nccn1C (stereo unspecified),14.1
6,CCC[C@H]1CN(Cc2ccc(N(C)C)nc2)C[C@@H]1NC(=O)CCOC,62.2
7,CN(C)C(=O)CNC(=O)Nc1cccc(Cl)c1SC(F)F,23.2
8,Clc1ccccc1C1(c2ccnc(CC3CC3)n2)CCNCC1,43.5
9,Cc1cnc2n(c1=O)C(CC(=O)NCc1cccs1)CS2 (stereo unspecified),6.09
10,Cn1cnc(S(=O)(=O)N2CCCc3cccc(F)c32)c1Cl,39.7
11,Cc1noc(C)c1CN1CCC2(CC1)CCN(C(=O)c1cscn1)C2,40.8
12,O=C(C1CC1)N1CCN(Cc2coc(-c3ccc(Cl)cc3)n2)CC1,76.1
13,COc1ccccc1C1(CNCc2cccc(C#N)c2)CCOCC1,20.9
14,CCNc1ncc(CN2C[C@H](C3CC3)[C@@H](N)C2)cn1,23.9
15,O=C1COC2(CCN(Cc3ccco3)CC2)CN1,27.6
16,CN(C)c1nccc(N2CCO[C@H]3CN(Cc4nccn4C)C[C@H]32)n1,80.2
17,CC(C)n1ccnc1CN1C(=O)OC[C@@H]1c1ccccc1,42.6
18,Cc1nc(CN2CCCC(CCNS(C)(=O)=O)C2)c[nH]1 (stereo unspecified),-1.53
19,Cc1cccc(COC[C@H]2CC[C@H]3[C@H](CCN3Cc3ccco3)O2)n1,68.4
20,CCn1cnnc1CNC(=O)c1cc(Cl)ccc1OC,-9.98
21,Cc1oc(C(C)C)cc1C(=O)N1C[C@@H]2CC[C@H]1CN(c1ncccn1)C2,-28.7
22,COc1cccc(CCC2CCCN(C(=O)c3ccc(OC)o3)C2)c1 (stereo unspecified),68.3
23,CSc1nnc(CNC(=O)Nc2ccccc2Br)n1C,19.8

row,SMILES,INHIBITION [%]
1,CC(=O)NCCNC(=O)c1cnc2c(c1)nc(-c1ccccc1Cl)n2C,-76.5
2,CSCc1cccc(S(=O)(=O)N2CCCC2)c1,33.3
3,COc1cccc(COCC(=O)N2CCCCCC2)c1,-51.075
4,O=C(c1cnnn1-c1ccccc1)N1CCCC(c2ccn[nH]2)C1 (stereo unspecified),12.9
5,O=C(O)c1cc(S(=O)(=O)N2CCOc3ccccc32)ccc1Br,2.7
6,COc1cccc(C2CCN2C(=O)c2cc(C(C)C)on2)c1 (stereo unspecified),55.5
7,Cc1ccc(CN2CCC3(CC(C(=O)NCC4CC4)=NO3)C2)cc1C (stereo unspecified),31.2
8,NC(=O)c1cn[nH]c1C1CCCN1C(=O)COc1ccccc1 (stereo unspecified),52.7
9,CCN(Cc1nccs1)Cc1cc(Cl)ccc1OC,15.3
10,Cc1cnc2c(c1NCc1ccccn1)c(=O)n(C)c(=O)n2C,8.31
11,CN(CCCOc1ccccc1Cl)C(=O)CN1CCNC1=O,17
12,CNc1cc(C(=O)N2CCCCC2CCn2ccnc2C)ccn1 (stereo unspecified),64.5
13,CCc1ccc(Cn2nccc2NC(=O)C2CCS(=O)(=O)C2)cc1 (stereo unspecified),11.8
14,COc1ncccc1CNC(=O)Nc1ccc(N(C)C)nc1,15.6
15,CS(=O)(=O)c1ccccc1NCc1ccc(Cn2ccnc2)cc1,52
16,CCc1nc(CN(C)CC(N)=O)cs1,31.8
17,CCc1ccc(CN2C[C@@H]3COC[C@H](NS(C)(=O)=O)[C@@H]3C2)o1,-12.2
18,COc1cc(C(=O)N2CC(Oc3ccccc3Cl)C2)ccn1,27.5
19,CC(C)c1ccc(OCCNC(=O)N2CCS(=O)(=O)CC2)cc1,-12.21
20,NC(=O)NC(=O)C(c1ccccc1)N1CCN(Cc2ccc(Cl)s2)CC1 (stereo unspecified),50.4
21,O=C([C@@H]1COC[C@H]2CN(C3CCCC3)C[C@H]21)N1CCCCO1,40.5
22,Cc1cc(CN2CCN(C(=O)NCc3c(C)noc3C)CC2)on1,44.3
23,Cc1ccc(C(=O)N2CCN(Cc3ccsc3)CC2)n1C,9.32

row,SMILES,INHIBITION [%]
1,CCN(C(=O)CCc1ccc2c(c1)OCO2)C1CC(=O)NC1=O (stereo unspecified),7.97
2,CN(C)S(=O)(=O)N1CCC(c2ccnc(Nc3ccccn3)n2)C1 (stereo unspecified),29.5
3,CC(C)NC(=O)N1CCC(c2nnc3ccc(C(=O)N(C)C)cn23)C1 (stereo unspecified),-7.24
4,c1csc(CN2C[C@H](OCC3CCOCC3)[C@H]3COC[C@H]32)n1,26.5
5,COc1ccc(CN2C[C@@H]3C(CC(=O)N4CCCC4)[C@@H]3C2)cc1 (stereo partly specified),17.4
6,CCn1ncc2c1C(COC)N(C(=O)c1ccc3c(c1)OCO3)CC2 (stereo unspecified),-33
7,Cc1ccc(NC2CCCN(CCCc3ccccc3)C2)nn1 (stereo unspecified),35.7
8,N#Cc1cccc(OCC(=O)N(Cc2ccsc2)C2CC2)c1,54.5
9,Cc1csc(N2CCCN(C(=O)CCN3CCCC3=O)CC2)n1,-21.8
10,N#Cc1ccc(N2CC3(CCN(c4nccs4)C3)C2)nc1,37.9
11,N#CCSCCCN1CCCN(C(=O)c2ccccc2)CC1,50.1
12,Cc1ccc(CNC2CCCc3c2cnn3C)s1 (stereo unspecified),-10.8
13,CCC(C)(NCC(=O)NC(C)C)c1nc(C)cs1 (stereo unspecified),76.7
14,COCC(C)N1CCc2onc(-c3ccc(F)c(F)c3)c2C1 (stereo unspecified),16.7
15,CCc1noc(CN2CCN(C(=O)C3CC3)CC2)n1,54.4
16,COCC(c1cccc(C(F)(F)F)c1)N(C)C(=O)c1ccccn1 (stereo unspecified),-5.285
17,Cc1cc(C)c(CNC(=O)N2CCN(c3cnccn3)CC2)c(=O)[nH]1,51.2
18,CC(=O)N1CCC(N[C@@H]2CO[C@H](CNC(=O)c3cccs3)[C@H]2O)CC1,60.9
19,Cn1ccnc1CN1CCC(c2nnc(Cn3cccn3)n2C)CC1,16.3
20,Cc1nn(C)c(C)c1C(=O)NCc1ccnc(OCC(F)(F)F)c1,13.765
21,Cc1cnn(CC(C)Nc2nc3ccccc3o2)c1 (stereo unspecified),21.8
22,Fc1ccc(CN2CCC3(CC2)CN(c2ccccn2)CCO3)cc1,79.1
23,COc1ccccc1C1SCC(=O)Nc2c1c(=O)[nH]n2C1CCOCC1 (stereo unspecified),39.3

row,SMILES,INHIBITION [%]
1,Cc1nc2[nH]cnc(NCCN3CCOCC3)c-2n1,36.8
2,OCCC1CCN(c2ccnc3ccsc23)C1 (stereo unspecified),5.11
3,O=C(O)CNC(=O)Cc1csc(-c2cccc(Cl)c2)n1,44.9
4,CCOCC(=O)N1CCC2(CC1)CN(Cc1cccnc1)C(=O)CO2,-47.9
5,CNC(=O)c1cnc(/C=C/c2cc(OC)cc(OC)c2)s1,-76.5
6,CCOc1ncccc1NC(=O)NC1CCCN(S(C)(=O)=O)C1 (stereo unspecified),-2.19
7,Cc1ccc(NCC2(O)CCNCC2)cc1C,23.1
8,Fc1cnc(N2CCCC3(CCN(Cc4cccs4)C3)C2)nc1 (stereo unspecified),57.9
9,COCCN(C)Cc1ccc(OC)c(OC(F)F)c1,26.8
10,Cc1c(Cl)cccc1OCC(=O)NC1(C#N)CCSC1 (stereo unspecified),87.2
11,CCOCC1CN(C(=O)N2CCCC2)Cc2cnn(C)c21 (stereo unspecified),21.4
12,CCC1=N[C@@]2(CC[C@@H]3CN(CC4CC4)C[C@@H]32)C(=O)N1CC,7.31
13,CNC(=O)CCS(=O)(=O)Cc1coc(-c2ccc(F)cc2)n1,7.43
14,Cc1csc([C@@H]2C[C@@H]3CCN(C(=O)c4ccnnc4)C[C@H]3O2)n1,-19
15,COc1ccc(CCN2CCCC(CN(C)Cc3ccc(C)o3)C2)cc1 (stereo unspecified),70.6
16,CCOCC(=O)N1CCC2(CC1)CC(c1ccccc1)CO2 (stereo unspecified),38.5
17,Cc1cccc(-n2ncc3c2CCCC3NCc2cccc(O)c2)c1C (stereo unspecified),31.9
18,CNC(=O)[C@H]1CC[C@@H]2[C@@H](CCN2CCOCc2ccccc2)O1,45.7
19,CCCN1CCC(CC(=O)N(C)CC(=O)c2ccc(O)cc2)CC1,56.1
20,Cc1oc(-c2ccco2)nc1CN1CCCC(Cn2cncn2)C1 (stereo unspecified),-97.8
21,CNCC(=O)N1CCCC1c1n[nH]cc1-c1ccccc1F (stereo unspecified),-16
22,CCN(C(=O)NCc1ccc(C)cc1OC)C(C)c1cccnc1 (stereo unspecified),29.8
23,O=C1CCCN1Cc1ncn2c1CN(C(=O)Cc1cccs1)CCC2,32.2

row,SMILES,INHIBITION [%]
1,Cc1cc(C(=O)N2CCCC(c3nncn3C)C2)no1 (stereo unspecified),36.5
2,O=C(Cc1ccccc1)N1CCOC(c2nc(-c3ncccn3)no2)C1 (stereo unspecified),-20.2
3,Cc1cc(=O)c2ccccc2n1CC1CCN(C(C)C)C1 (stereo unspecified),53.9
4,COc1ccccc1-n1nc(-c2ccco2)n(CC(N)=O)c1=O,30.9
5,CCc1nc(C2CCCN(C(=O)c3cnn(CC)c3)C2)no1 (stereo unspecified),-8.69
6,CN(C)c1cc(N2CCN(c3ccccn3)CC2)ncn1,41.1
7,COC(CNC(=O)NCc1c(C)cc(C)[nH]c1=O)c1ccccc1 (stereo unspecified),36.1
8,CCOc1ccc(NC(=O)NCC(C)(O)c2cccs2)cc1 (stereo unspecified),40.6
9,NC(=O)Cn1c(CO)cnc1SCC(=O)NCc1ccccc1,15
10,CNc1ccc(C)cc1C(=O)N1CCCC2(CCNC2)C1 (stereo unspecified),33.7
11,CCN(CC)Cc1cc(C(=O)N2CC(C)(C)[C@@](C)(O)C2)c(C)o1,35.7
12,Cc1nc(CN2CC3(CCN(c4cnccn4)C3)CC2=O)cs1 (stereo unspecified),35.8
13,Cc1cc(C)n(CCC(=O)N2CCCC(n3nc(C)nc3C)C2)n1 (stereo unspecified),30.2
14,Cc1ccc(O)c(CNCC(C)c2nc3ccccc3o2)n1 (stereo unspecified),43.1
15,COCCN1CCOCC12CCN(C(=O)c1c[nH]c3ccccc13)CC2,57.9
16,CC(C)c1nc(CN(C)C(=O)c2ccc(CN3CCCCC3)cc2)cs1,65.3
17,O=C(c1cscn1)N1CCC[C@]2(C[C@@H](OCC3CC3)CO2)C1,36.9
18,Cc1n[nH]c2ncc(CNC3CCCN(c4ncccn4)C3)cc12 (stereo unspecified),73.5
19,Cc1cc2c(cc1CN1CCCCC1CCn1ccnc1C)OCO2 (stereo unspecified),13.7
